Laboratory results: PubChem BioAssay AID588463 (National Center for Advancing Translational Sciences (NCATS), 2011)
Screen size: about 1,200 compounds; about 15 (1%) were called active. Another 7% or so got no clear call; they are omitted. Calls come from the whole dose curve; as a rule, active = well fitted activation curve with a large enough effect; inconclusive = small, poorly fitted or top-dose-only effect; inactive = flat fitted curve, though single readings scatter. The full list was thinned out, with actives kept by preference.

Target: Beta-2 adrenergic receptor (Homo sapiens) (UniProt P07550)
Assay: qHTS assay of beta-arrestin-biased ligands of beta2-adrenergic receptor: Hit Validation
Conditions: cell-based beta-arrestin recruitment to beta2AR; Potency: activation; series mostly up to 46.1 µM
Description: The concept of biased agonism is an emerging concept of molecular pharmacology which proposes that seven transmembrane receptors (7TMRs) or G protein-coupled receptors (GPCRs), exist in multiple signaling conformations and complexes and that ligands (either agonists or antagonists) can induce signaling biased responses for distinct signal transduction cascades.
Furthermore, accumulating evidence over the last decade has drawn attention to a novel function of beta-arrestins as signal transducers that scaffold various signaling molecules upon activation of 7TMRs. […] This beta-arrestin-biased signaling presumably leads to distinct physiological outcomes from those by G protein activation.
Additionally, the active receptor conformations which […] on this beta-arrestin signaling are likely different from those activating G protein signaling
The goal of this screening project will be to discover and optimize novel beta-arrestin-biased ligands for beta2-AR signaling. A luminescent cell-based assay for beta2-AR-mediated agonism, known as the Tango assay, has been validated in which ligand binding of a recombinant beta2-AR and subsequent recruitment of a recombinant beta-arrestin lead to the release of the transcriptional activator tTA, which upregulates transcription of a tTA-responsive luciferase gene.
NIH Molecular Libraries Probe Production Network [MLPCN]
NIH Chemical Genomics Center [NCGC]
PI: Bryan Roth (UNC) and Bob Lefkowitz (Duke)
NCGC Assay Protocol Summary:
Tango cells were dispensed into white, solid, tissue-culture-treated 1536-well plates at 1500 cells/well in DMEM, containing 1% fetal bovine serum (FBS). Then, 23 nL of compounds or DMSO were delivered to each well using a pin tool. Plates were incubated at 37 degrees C, 5% CO2 for 18 hr. Then 2.5 uL luminescent substrate mix (in-house prepared: 150 mM Tris-Cl, pH 7.6, 3 mM MgCl2, 1% Triton X-100, 5 mM DTT, 0.5 mM CoA, 0.15 mM ATP, 0.44 mM D-luciferin, final concentrations) was added to each well. Plates were then incubated for 15 minutes at room temperature, and subsequently measured on a ViewLux plate reader for luminescent signal using a clear filter with a 10 second exposure and 2x binning. The %Activity was determined from the corrected luminescence values.
Concentration-response curves were fitted to the signals arising from the resulting luminescence. The concentration-effect curves were then classified based on curve quality (r2), response magnitude and degree of measured activity, and compounds were subsequently categorized based on their curve class.
Keywords: biased agonism, beta2-AR, beta-arrestin, GPCR, 7TMR, Tango, luminescence, MLSMR, MLPCN, NIH Roadmap, qHTS, NCGC

Chain of Beta-2 adrenergic receptor (Homo sapiens) (P07550 whole entry, looked up): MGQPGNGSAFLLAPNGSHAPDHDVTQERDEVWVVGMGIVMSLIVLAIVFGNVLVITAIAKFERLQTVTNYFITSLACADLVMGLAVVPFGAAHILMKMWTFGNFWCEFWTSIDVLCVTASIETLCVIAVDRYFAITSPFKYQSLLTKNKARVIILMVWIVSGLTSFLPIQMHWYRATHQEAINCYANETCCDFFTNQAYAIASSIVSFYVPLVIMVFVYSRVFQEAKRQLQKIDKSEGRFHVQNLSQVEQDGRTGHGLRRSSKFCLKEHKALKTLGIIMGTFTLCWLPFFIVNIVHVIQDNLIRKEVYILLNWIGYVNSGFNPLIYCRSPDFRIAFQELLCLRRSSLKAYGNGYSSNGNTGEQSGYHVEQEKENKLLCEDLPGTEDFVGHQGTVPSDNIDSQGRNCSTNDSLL

Potency, inactive:
CCOC(=O)C1CCN(C(=O)Nc2c(-c3ccccc3)noc2C)CC1
CCCNC(=O)c1ccc(N2CCC3(CC2)CC(c2cccc(Br)c2)=NO3)c(NC(=O)c2ccc(Br)cc2)c1
COc1ccc2c(c1)c1ncn(CCN3CCCCC3)c(=O)c1n2C
COc1ccccc1NS(=O)(=O)c1cc(NC(=O)CNC(=O)c2ccc(C)s2)ccc1Cl
CCCCCOCC1CC(C/C(C)=N/NC(N)=S)C(=O)O1 (configuration not stated)
CCC1CCCCN1CC(=O)Nc1cc(C)nn1-c1nc(C)cc(C)n1 (configuration not stated)
S=C(NCc1ccccn1)Nc1ccc(Cl)c(Cl)c1
Cc1cccc(NC(=S)NC(=O)c2cccs2)n1
COc1ccc(-c2c(-c3ccccc3)c(C(=O)C(=O)NCCCN(C)C)n3ccc4cc(OC)c(OC)cc4c23)cc1OC
C/C(=N\NC(=S)NC(C)C)c1ccccc1
S=C(N/N=C/c1ccc(Cl)c(Cl)c1)Nc1ccccc1Cl
Cc1ccc(C2=NOC(C)(c3nnc(-c4ccc(F)cc4)o3)C2)cc1 (configuration not stated)
COc1ccc(OC)c(NC(=O)Cn2c(CCC(=O)O)ccc2-c2ccccc2)c1
O=C(Oc1c(CN2CCOCC2)cc(Cl)c2cccnc12)c1ccccc1Br
C/C=C/C=N/NC(=O)CN(c1ccc(Br)cc1)S(=O)(=O)c1ccccc1
COC(=O)C1=C(C)NC(=S)NC1c1ccc(-c2cc(Cl)ccc2Cl)o1 (configuration not stated)
CCNC(=S)N/N=C/c1sccc1C
CNC(=S)N/N=C1\CC(c2ccccc2)Oc2ccccc21 (configuration not stated)
CCOc1ccccc1C1C2CCCCC2(O)CCN1C(=O)c1cccs1 (configuration not stated)
Cc1ccc(C)c(NC(=S)NNc2ccc(F)cc2F)c1
O=C(N/N=C/C(Br)=C\c1ccccc1)c1n[nH]c2c1CCC2
Cc1ccc(SCc2cc(=O)[nH]c(/N=C(\N)Nc3ccc(C)c(C)c3)n2)cc1
